Records with an inconclusive call do not appear. The source made the active and inactive calls. Rule for the calls: active = hit-call score of the fitted dose curve at least 0.9, where 1 is the maximum; inconclusive = response in the unintended direction; inactive = score below 0.9.
These molecules were tested on Cytochrome P450 2C19 (Homo sapiens) (UniProt P33261) (assay: CLD_CYP2C19_24hr: CellzDirect (CLD) Gene Expression Assay for xenobiotic metabolism (CYP2C19) at 24 hours (AID 2283687);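 note: activity means mRNA induction above DMSO vehicle baseline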).
Chain of Cytochrome P450 2C19 (Homo sapiens) (P33261 whole entry, looked up): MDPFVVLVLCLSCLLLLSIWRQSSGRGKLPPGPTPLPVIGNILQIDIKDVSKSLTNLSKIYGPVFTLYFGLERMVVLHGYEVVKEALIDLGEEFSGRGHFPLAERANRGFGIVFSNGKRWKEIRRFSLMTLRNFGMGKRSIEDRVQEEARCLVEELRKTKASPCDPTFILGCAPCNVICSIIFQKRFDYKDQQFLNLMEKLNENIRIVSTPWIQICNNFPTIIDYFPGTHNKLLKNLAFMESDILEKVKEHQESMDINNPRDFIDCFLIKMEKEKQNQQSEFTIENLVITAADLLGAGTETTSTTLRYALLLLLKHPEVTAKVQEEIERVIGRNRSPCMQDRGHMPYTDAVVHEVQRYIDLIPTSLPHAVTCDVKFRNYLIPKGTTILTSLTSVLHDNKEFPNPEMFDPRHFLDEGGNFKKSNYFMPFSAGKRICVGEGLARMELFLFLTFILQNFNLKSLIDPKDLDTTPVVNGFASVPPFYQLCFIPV
Protocol: CLD_24hr is a cell-based, multiplexed-readout assay that uses hepatocyte, a human liver primary cell, with measurements taken at 24 hours after chemical dosing in a 96-well plate.CLD_CYP2C19_24hr is one of 16 assay component(s) measured or calculated from the CLD_24hr assay. It is designed to make measurements of mRNA induction, a form of inducible reporter, as detected with chemiluminescence signals by Quantitative Nuclease Protection Assay (qNPA) technology.Data from the assay component CLD_CYP2C19_24hr was analyzed at the endpoint, CLD_CYP2C19_24hr, in the positive analysis fitting direction relative to DMSO as the negative control and baseline of activity. Using a type of inducible reporter, gain-of-signal activity can be used to understand changes in the reporter gene as they relate to the gene CYP2C19. Furthermore, this assay endpoint can be referred to as a primary readout. To generalize the intended target to other relatable targets, this assay endpoint is annotated to the cyp intended target family, where subfamily is xenobiotic metabolism.
Human hepatocyte cultures were treated daily for two consecutive days with fresh dosing solutions containing appropriate concentrations of the 320 ToxCast chemicals (chemical identities were blinded to CellzDirect and other ToxCast collaborators), vehicle control (0.2% DMSO), and positive control inducers as summarized in Table 1. Due to the large number of treatment groups and chemicals examined, the ToxCast chemicals were divided into two groups (spanning two independent cultures of hepatocytes from separate donor preparations (Hu778: ToxCast plates 1 and 2; Hu776: ToxCast plates 3 and 4). Each preparation of human hepatocyte cultures was treated with respective vehicle control, medium only control, set of six positive controls/reference chemicals for the five hepatic receptor pathways, and a subset of eight of the ToxCast chemicals (indoxacarb, pyrithiobac-sodium, norflurazon, cyhalofop-butyl, methomyl, thiram, acetochlor, and propiconazole). These replicate data, coupled with internal replicates designed within the blinded ToxCast chemical library, provided additional data to evaluate interindividual differences between hepatocyte preparations and their potential impact on chemical profiles.Cell morphology and integrity were evaluated using phase-contrast microscopy as an indicator of hepatocyte cell health (Tyson & Green, 1987). Cultures for each treatment group (i.e., media, vehicle [0.2% DMSO], positive control inducers [multiple concentrations], and the ToxCast chemicals [multiple concentrations]) were observed and cell morphology was assessed relative to vehicle control cultures at each harvest time point (0, 6, 24, or 48 h). […] Images were evaluated at the conclusion of the study to assess changes in cell integrity and account for the effects of chemical exposure on uncharacteristic changes in concentration-dependent gene expression profiles. The results from these determinations of apparent cytotoxicity were annotated (yes/no) alongside the corresponding qNPA data for reference.At the conclusion of each treatment period, hepatocyte cultures (96-well) were washed with 1 volume of HBSS, lysed by addition of 25 ul ArrayPlate lysis buffer (HTG, Tucson, AZ), and 70 ul/well of Denaturation Oil, denatured by incubation at 95C for 10 min, and frozen at approximately -70C until analysis by nuclease protection assay (qNPA) (Roberts et al., 2007). For qNPA analysis, cell lysates were thawed at 50C for approximately 30 min, qNPA probes were added, and samples were incubated at 95C for 10 min to begin the detection process by denaturing the target RNA, dissociating the duplexes and secondary structure hybridization. At the conclusion of the hybridization period, S1 nuclease reagent was added to each sample to digest all nonprotected nucleotides at 50C for 60-90 min. […]

SMILES	outcome
CCCCNC(=O)OCC#CI	inactive
COc1nc(NC(C)C)nc(NC(C)C)n1	inactive
COc1nc(C)nc(NC(=O)NS(=O)(=O)c2ccccc2CCC(F)(F)F)n1	inactive
CCNc1nc(Cl)nc(NC(C)C)n1	inactive
COc1nc(C)nc(NC(=O)NS(=O)(=O)c2ccccc2Cl)n1	inactive
COC(=O)C(C)Oc1ccc(Oc2ccc(Cl)cc2Cl)cc1 (centres undefined)	inactive
COC(=O)c1ccccc1C(=O)OC	inactive
CC1COC(Cn2cncn2)(c2ccc(Oc3ccc(Cl)cc3)cc2Cl)O1 (centres undefined)	inactive
COP(N)(=O)SC (centres undefined)	inactive
CNC(=O)ON=CC(C)(C)SC	inactive
N#CC(CCc1ccc(Cl)cc1)(Cn1cncn1)c1ccccc1 (centres undefined)	inactive
CS/C(C)=N/OC(=O)N(C)SN(C)C(=O)O/N=C(\C)SC	inactive
CC(C)(C)c1ccc(CSc2cnn(C(C)(C)C)c(=O)c2Cl)cc1	inactive
COC(=O)N(OC)c1ccccc1COc1ccn(-c2ccc(Cl)cc2)n1	inactive
CC(C)C1(C)N=C(c2nc3ccccc3cc2C(=O)O)NC1=O (centres undefined)	inactive
O=C(O)COc1nc(Cl)c(Cl)cc1Cl	inactive
CCCCNC(=O)n1c(NC(=O)OC)nc2ccccc21	inactive
CO/C=C(/C(=O)OC)c1ccccc1Oc1cc(Oc2ccccc2C#N)ncn1	inactive
CCON=C(CC)C1=C(O)CC(c2c(C)cc(C)cc2C)CC1=O (centres undefined)	inactive
COc1cnc(OC)n2nc(NS(=O)(=O)c3c(OCC(F)F)cccc3C(F)(F)F)nc12	inactive
CCOC(=O)C(Cl)Cc1cc(-n2nc(C)n(C(F)F)c2=O)c(F)cc1Cl (centres undefined)	inactive
Cc1cc(Cl)ccc1OCC(=O)O	inactive
C=CC1(C)OC(=O)N(c2cc(Cl)cc(Cl)c2)C1=O (centres undefined)	inactive
O=C(O)c1nc(Cl)ccc1Cl	inactive
CCOC(=O)CC(SP(=S)(OC)OC)C(=O)OCC (centres undefined)	inactive
CC(Oc1ccc(Cl)cc1Cl)C(=O)O (centres undefined)	inactive
COP(=S)(OC)Oc1nc(Cl)c(Cl)cc1Cl	inactive
CCCCC(CC)COC(=O)c1ccccc1C(=O)OCC(CC)CCCC (centres undefined)	inactive
Oc1ccccc1-c1ccccc1	inactive

Reference: PubChem BioAssay (EPA / NIEHS)
